From the supplement of paper PMC3545927
This is one part of the list. No count for the full screen is at hand.

Target: furin, P09958
Assay: furin cleavage Z-score vs untreated control; higher = more cleavage, active = 3.5 or more, inactive = 1 or less, 8 variable residues between constant flanks
How it was run: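 To give the cleavage Z-score, log read counts were set against furin-free reactions, lowess-adjusted and scaled by median absolute deviation. These counts came from PCR adapter-tagged, sequenced DNA released when purified furin cut 8-mer peptides fused to a cDNA oligonucleotide and held on magnetic beads by their N-terminus. Digests were 0.01 ml, 1:10 enzyme:substrate, in 50 mM HEPES pH 7.5 with CaCl2 and NaCl, for 7.5, 15 or 30 min.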

Chain of furin, P09958 (P09958 whole entry): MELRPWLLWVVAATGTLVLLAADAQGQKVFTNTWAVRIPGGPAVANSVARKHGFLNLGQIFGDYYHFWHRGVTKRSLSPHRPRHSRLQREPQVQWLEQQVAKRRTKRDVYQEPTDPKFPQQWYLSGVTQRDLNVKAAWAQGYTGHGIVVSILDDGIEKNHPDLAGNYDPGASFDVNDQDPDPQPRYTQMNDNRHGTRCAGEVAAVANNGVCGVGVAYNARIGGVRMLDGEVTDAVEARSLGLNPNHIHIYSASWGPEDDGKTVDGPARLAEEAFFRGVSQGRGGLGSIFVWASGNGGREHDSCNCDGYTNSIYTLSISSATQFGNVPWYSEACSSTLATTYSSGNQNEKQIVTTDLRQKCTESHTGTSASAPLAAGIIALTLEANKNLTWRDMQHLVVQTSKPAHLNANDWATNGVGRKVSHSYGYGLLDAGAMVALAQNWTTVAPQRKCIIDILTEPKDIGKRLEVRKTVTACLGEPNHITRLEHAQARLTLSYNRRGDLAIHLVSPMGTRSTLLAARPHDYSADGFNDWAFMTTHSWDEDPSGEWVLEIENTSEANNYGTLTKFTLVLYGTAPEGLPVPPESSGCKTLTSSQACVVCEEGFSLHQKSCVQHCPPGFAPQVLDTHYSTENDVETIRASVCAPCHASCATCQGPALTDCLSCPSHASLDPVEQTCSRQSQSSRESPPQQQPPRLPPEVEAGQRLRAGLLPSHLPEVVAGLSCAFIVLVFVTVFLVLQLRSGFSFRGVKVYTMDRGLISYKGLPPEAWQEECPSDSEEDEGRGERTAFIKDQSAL

Sequence	furin cleavage Z-score (7.5 min)	furin cleavage Z-score (15 min)	furin cleavage Z-score (30 min)
CAREFRIIFDAGNASASA [FS-2002]	-0.0827 (inactive)	-0.962 (inactive)	-0.343 (inactive)
CAPCEPEPDVAGNASASA [HC1241]	-0.464 (inactive)	0.432 (inactive)	-0.805 (inactive)
CATTPVSGSWAGNASASA [HC43]	-0.371 (inactive)	0.0296 (inactive)	0.074 (inactive)
CAEVETSTWVAGNASASA [HC2192]	-0.139 (inactive)	-0.872 (inactive)	-0.676 (inactive)
CAEVVVSTWVAGNASASA [HC123]	0.0781 (inactive)	-2.67 (inactive)	-0.513 (inactive)
CAYMNRRRRHAGNASASA [FS-320]	5.9 (active)	7.94 (active)	6.26 (active)
CAVALRRRRHAGNASASA [FS-1577]	11.1 (active)	12.6 (active)	9.5 (active)
CAETMRRRRHAGNASASA [FS-928]	10.4 (active)	11.7 (active)	10 (active)
CAPISRRRRHAGNASASA [FS-69]	10.5 (active)	12.1 (active)	10.2 (active)
CAVILLMCAVAGNASASA [HC597]	-0.0828 (inactive)	-1.86 (inactive)	-1.55 (inactive)
CAELITSCSSAGNASASA [HC1551]	-0.448 (inactive)	0.888 (inactive)	-0.654 (inactive)
CACRASGVLTAGNASASA [HC1510]	-0.191 (inactive)	-0.919 (inactive)	-0.424 (inactive)
CAPVVTSTWVAGNASASA [HC2159]	0.805 (inactive)	0.48 (inactive)	0.275 (inactive)
CAEVFCVQPEAGNASASA [HC1442]	-0.865 (inactive)	-0.957 (inactive)	-0.965 (inactive)
CAMMSRIFRHAGNASASA [FS-1236]	-0.468 (inactive)	-0.194 (inactive)	1.99
CAMKIRRRRHAGNASASA [FS-275]	6.27 (active)	6.38 (active)	5.11 (active)
CAVACCSMSYAGNASASA [HC2003]	-0.939 (inactive)	1.22	0.305 (inactive)
CARMKRYILHAGNASASA [FS-2222]	2.82	6.82 (active)	8.57 (active)
CARMKRESLMAGNASASA [FS-3228]	9.24 (active)	10.5 (active)	11.4 (active)
CARKKKEEEMAGNASASA [FS-2264]	-1.03 (inactive)	-1.15 (inactive)	-0.39 (inactive)
CARMKREDLNAGNASASA [FS-2718]	11.1 (active)	11.1 (active)	9.09 (active)
CAEAADAILHAGNASASA [HC268]	1.3	-1.15 (inactive)	0.548 (inactive)
CARMKRVWDRAGNASASA [FS-2722]	2.92	-0.324 (inactive)	0.97 (inactive)
CARMKREITTAGNASASA [FS-2047]	9.07 (active)	9.89 (active)	7.88 (active)

Sequence	furin cleavage Z-score (7.5 min)	furin cleavage Z-score (15 min)	furin cleavage Z-score (30 min)
CARMKRILQRAGNASASA [FS-2720]	0.0731 (inactive)	1.31	0.696 (inactive)
CATTPCTGSWAGNASASA [HC76]	0.592 (inactive)	0.698 (inactive)	0.31 (inactive)
CAKQKALGLLAGNASASA [HC1025]	-0.454 (inactive)	1.56	0.147 (inactive)
CALLLAAGVGAGNASASA [HC1659]	-1.34 (inactive)	-0.972 (inactive)	0.0513 (inactive)
CADREVVTSTAGNASASA [HC2293]	0.73 (inactive)	-0.878 (inactive)	0.0278 (inactive)
CANVDQDLVGAGNASASA [HC712]	-0.364 (inactive)	-0.928 (inactive)	0.183 (inactive)
CARHRRQIDRAGNASASA [FU5]	8.52 (active)	9.09 (active)	7.54 (active)
CARHRRTPDRAGNASASA [FS-2555]	3.94 (active)	6.66 (active)	4.45 (active)
CARALAHGVRAGNASASA [HC235]	-1.61 (inactive)	-0.489 (inactive)	-0.193 (inactive)
CARHRARSVRAGNASASA [HC1621]	5.03 (active)	5.34 (active)	5.83 (active)
CACSQHLPYIAGNASASA [HC1016]	-1.19 (inactive)	-4.19 (inactive)	-2.45 (inactive)
CAGPLLCPAGAGNASASA [HC744]	-0.656 (inactive)	-1.61 (inactive)	-1.61 (inactive)
CATTPCSAHLAGNASASA [HC2478]	0.336 (inactive)	0.111 (inactive)	-0.164 (inactive)
CAVVCCSESYAGNASASA [HC2052]	-0.759 (inactive)	-0.905 (inactive)	-0.208 (inactive)
CAQRRRSIRDAGNASASA [FS-287]	14.8 (active)	16.3 (active)	11.3 (active)
CAIPCRSIRDAGNASASA [FS-668]	4.89 (active)	6.2 (active)	5.07 (active)
CAQRRRPTRPAGNASASA [FS-371]	-1.13 (inactive)	0.703 (inactive)	-0.42 (inactive)
CASTTCSAHLAGNASASA [HC2518]	-0.961 (inactive)	-1.68 (inactive)	-0.439 (inactive)
CAKTSRSRRRAGNASASA [FS-1225]	5.45 (active)	6.99 (active)	6.15 (active)
CARVKRSRRRAGNASASA [FS-2839]	10.1 (active)	10.8 (active)	9.23 (active)
CADPSRSRRRAGNASASA [FS-1448]	0.778 (inactive)	3.15	3.47
CAGESRSRRRAGNASASA [FS-329]	2.73	3.06	3.66 (active)
CAKTSERSQPAGNASASA [HC186]	2.56	-0.461 (inactive)	0.776 (inactive)
